Measured values taken from ChEMBL document CHEMBL4513216, “Probing the Open Global Health Chemical Diversity Library for Multistage-Active Starting Points for Next-Generation Antimalarials” (ACS Infect Dis, 2020).
The campaign covered roughly 69,000 compounds. About 8,600 (12%) showed an effect of 50% or more. For the sample, strong results were picked, then their nearest neighbours and some compounds at random.

System: Plasmodium berghei
Test: Screen against P. berghei liver stage (PbLuc), transformed with Luciferase, at 10uM
Format: functional, HepG2
Conditions: tested at 10 uM

SMILES	INHIBITION
Cc1cccc(N2CCOCC3(C2)CN(c2cnn(C)c2)C(=O)CO3)n1 (centres undefined)	44.4%
Cc1ccc(NC2CCN(C(=O)c3cscn3)CC2)nn1	-77.1%
CCOc1c(Cl)cccc1NCc1cc(C)on1	-10.2%
CS(=O)(=O)c1ccc(NC(=O)NCc2ccc3c(c2)CCC3)cn1	24%
CN1CCCN(C(=O)c2cc(CN(C)CCc3ccccc3)on2)CC1	53.3%
CC(=O)Nn1ccc2c(nnc3c(-c4ccc(F)cc4)cnn32)c1=O	58.5%
COc1cccc(-c2ncc(CN3CC[C@H](CO)[C@@H](O)C3)s2)c1	15.7%
CCN1C(=O)CCC12CCN(C(=O)c1ccco1)CC2	27.2%
Cc1c(Cl)cccc1NC(=O)CCNc1ccc(C#N)cn1	-128%
Cc1cccc(-c2nccnc2C2CCN(C)CC2)c1C	54.5%
CN1CCc2cc(C(CNS(=O)(=O)c3cccs3)N3CCCC3)ccc21 (centres undefined)	20.5%
Cc1cc(C)c2cc(C(=O)N3CCNC(=O)C3)[nH]c2c1	14.3%
Cc1ccc(-c2nc(C3CCN(C(=O)c4cnn(C)c4)CC3)no2)cn1	30.5%
Cn1nc(Br)c2c(NCCN)ncnc21	15.7%
Cn1ncnc1CNc1ccccc1C(=O)NC(C)(C)C	1.2%
CC(C)c1nnc(CCC(=O)N2CCCC(c3cnccn3)C2)o1 (centres undefined)	26.7%
CCn1ccnc1CN(C)c1cc(OC)ncn1	58.2%
c1ccc2c(c1)CCN(c1nc(-c3ccncc3)nc3c1CCNC3)C2	58%
CCN(C(=O)CN1CCCC1c1ccc(OC)cc1)c1ccccc1 (centres undefined)	-47.9%
CC1CN(C)CCN1C(=O)c1cccn1Cc1ccncc1 (centres undefined)	8.08%
COc1nccnc1N1CCC2(CCCN(C(C)C)C2=O)C1 (centres undefined)	-9.17%
O=C(NCc1ccncc1)N1CCSCC1c1ccc(Cl)cc1 (centres undefined)	-23.2%
Cn1cc(N2C(=O)C[C@@H]3[C@@H]2CCN3C(=O)c2ccco2)cn1	12.2%
Cc1nc(N2CCC3(CCCNC3=O)C2)nc2c1CCCC2 (centres undefined)	47.5%
CN1[C@H](Cn2cccn2)C[C@@H]2CN(Cc3cccs3)CC[C@@H]21	28.3%
Cc1cc(C)n(CC2CCCN2C(=O)c2cccc3c2OCO3)n1 (centres undefined)	25.15%
CC(NC1(CNC(=O)CC2CCCC2)CCOCC1)c1ccccc1 (centres undefined)	82.1%
Nc1cc2c(nn1)CCN(C(=O)c1cccc3c1OCO3)C2	-16%
CCOC(=O)N1CC(=O)N(CCc2ccccc2)CC(O)C1 (centres undefined)	28.3%
